Experimental data from PubChem BioAssay (EPA / NIEHS).
Records with an inconclusive call do not appear. Calls of active or inactive are those of the source. The calls were made as follows, unless noted: active = hit-call score of the fitted dose curve at least 0.9, where 1 is the maximum; inconclusive = response in the unintended direction; inactive = score below 0.9.

Legend:
[1] = target: Cellular tumor antigen p53 (Homo sapiens) (UniProt P04637); test: TOX21_p53_BLA_p2_ratio: Tox21 HCT-116 p53 Agonism Beta-lactamase Assay, Ratio, Phase 2 (AID 2283592)
Summary of the method: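 Gain-of-signal p53 agonism was scored from the beta-lactamase FRET ratio (460/530 nm, 405 nm excitation) in HCT116 cells treated 16 h at 37C, 5% CO2, with DMSO serving as negative control and baseline.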

[2] = TOX21_p53_BLA_p3_viability: Viability Assessment in the Tox21 HCT-116 p53 Agonism Beta-lactamase Assay, Phase 3 (AID 2283593);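 also: cells exposed to compound for 16 h before reading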
Summary of the method: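 HCT116 cells, 4000/well, dosed 5 h after plating by pin transfer (217-fold dilution from DMSO stock) and incubated 16 h at 37C, 5% CO2. Viability read as ATP luminescence with CellTiter-Glo after 30 min at room temperature.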

[3] = target: Cellular tumor antigen p53 (Homo sapiens) (UniProt P04637); test: TOX21_p53_BLA_p3_ratio: Tox21 HCT-116 p53 Agonism Beta-lactamase Assay, Ratio, Phase 3 (AID 2283596)
Summary of the method: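 HCT116 p53-bla cells (4000/well) given compound in DMSO (217-fold dilution) after 5 h, incubated 16 h at 37C. CCF4-AM substrate 2 h at room temperature; 460/530 nm emission ratio, gain fitted against DMSO.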

[4] = TOX21_p53_BLA_p4_viability: Viability Assessment in the Tox21 HCT-116 p53 Agonism Beta-lactamase Assay, Phase 4 (AID 2283597);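 also: hits lower the luminescence signal meaning cytotoxicity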
Summary of the method: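 Following a 16 h exposure at 37C, the treated HCT116 wells were first read for the FRET ratio. They were then lysed with CellTiter-Glo, and ATP luminescence was recorded after 30 min at room temperature.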

[5] = target: Cellular tumor antigen p53 (Homo sapiens) (UniProt P04637); test: TOX21_p53_BLA_p5_ratio: Tox21 HCT-116 p53 Agonism Beta-lactamase Assay, Ratio, Phase 5 (AID 2283599)
Summary of the method: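 HCT-116 p53-bla cells (4000/well) plated 5 h, dosed with compound (217-fold DMSO dilution) for 16 h at 37 C; CCF4-AM substrate 2 h at room temperature. Activity is the 460/530 nm emission ratio (405 nm excitation), fitted in gain-of-signal direction versus DMSO.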

[6] = TOX21_p53_BLA_p5_viability: Viability Assessment in the Tox21 HCT-116 p53 Agonism Beta-lactamase Assay, Phase 5 (AID 2283600)
Summary of the method: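 After the 460/530 nm beta-lactamase measurement, the wells received an ATP-detection luciferase reagent; signal was read 30 min later at RT. Compound treatment lasted 16 h on cells pre-incubated 5 h post-seeding.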

[7] = target: Cellular tumor antigen p53 (Homo sapiens) (UniProt P04637); test: TOX21_p53_BLA_p4_ratio: Tox21 HCT-116 p53 Agonism Beta-lactamase Assay, Ratio, Phase 4 (AID 2283601)
Summary of the method: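 HCT-116 p53 beta-lactamase reporter cells (4000/well) preincubated 5 h, then compound (217-fold dilution of DMSO stock) for 16 h at 37C. CCF4-AM substrate added 2 h at room temperature; 460/530 nm emission ratio fitted upward versus DMSO.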

PGR (gene 5241) [8] = target: PGR (gene 5241) (UniProt P06401); test: TOX21_PR_BLA_Followup_Agonist_ratio: Tox21 HEK293 Progesterone Receptor (PR) Agonism Beta-lactamase Follow-Up Assay, Ratio (AID 2283933)
Summary of the method: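 PR-UAS-bla HEK293T cells (GAL4-UAS beta-lactamase reporter) in medium with 2% charcoal-stripped FBS received compounds after 6 hr at 37C, then incubated 16 hr. LiveBLAzer FRET substrate added, 2 hr room temperature; cleaved/uncleaved (ch2/ch1) ratio fitted upward versus DMSO.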

PGR (gene 5241) [9] = target: PGR (gene 5241) (UniProt P06401); test: TOX21_PR_BLA_Followup_Antagonist_ratio: Tox21 HEK293 Progesterone Receptor (PR) Antagonism Beta-lactamase Follow-Up Assay, Ratio (AID 2283934)
Summary of the method: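 PR-UAS-bla HEK293T cells in medium with 2% charcoal-stripped FBS were treated with compounds plus 1 nM (final) promegestone (R5020) for 16 hr at 37C. LiveBLAzer B/G FRET substrate was then added for 2 h at room temperature; signal is cleaved/uncleaved substrate ratio versus DMSO.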

[10] = TOX21_PR_BLA_Followup_Agonist_viability: Viability Assessment in the Tox21 HEK293 Progesterone Receptor (PR) Agonism Beta-lactamase Follow-Up Assay (AID 2283935);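 also: signal loss means lower viability so actives are cytotoxic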
Summary of the method: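 PR-UAS-bla HEK293T cells in 2% charcoal-stripped FBS medium, compound added after 6 hr plating, 16 hr at 37C/5% CO2. After bla FRET read, CellTiter-Glo added; luminescence read after 30 min at room temperature; signal loss marks cytotoxicity.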

PGR (gene 5241) [11] = target: PGR (gene 5241) (UniProt P06401); test: TOX21_PR_LUC_Followup_Agonist: Tox21 HEK293 Progesterone Receptor (PR) Agonism Luciferase Follow-Up Assay (AID 2283937; active = hit-call score of the fitted dose curve at least 0.9, where 1 is the maximum; inactive = score below 0.9)
Summary of the method: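 HEK293-PR-A-luc cells, pre-cultured 5 days in medium with 10% charcoal-stripped FBS, were seeded at 3,000 cells/well, rested 5 h at 37C, then exposed to compounds 16 h at 37C; luciferase read by ONE-Glo luminescence after 30 min.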

[12] = TOX21_PR_LUC_Followup_Agonist_viability: Viability Assessment in the Tox21 HEK293 Progesterone Receptor (PR) Agonism Luciferase Follow-Up Assay (AID 2283941);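 also: loss of signal means cytotoxicity so actives lower viability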
Summary of the method: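 HEK293-PR-A-luc cells, pre-cultured 5 days in 10% charcoal-stripped FBS, were seeded at 3,000 cells/well, rested 5 h at 37C, then given compound in DMSO for 16 h at 37C. Cellular ATP was read by CellTiter-Glo luminescence; signal loss indicates cytotoxicity.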

Measured: outcome

Sequence of Cellular tumor antigen p53 (Homo sapiens) (P04637 whole entry, looked up): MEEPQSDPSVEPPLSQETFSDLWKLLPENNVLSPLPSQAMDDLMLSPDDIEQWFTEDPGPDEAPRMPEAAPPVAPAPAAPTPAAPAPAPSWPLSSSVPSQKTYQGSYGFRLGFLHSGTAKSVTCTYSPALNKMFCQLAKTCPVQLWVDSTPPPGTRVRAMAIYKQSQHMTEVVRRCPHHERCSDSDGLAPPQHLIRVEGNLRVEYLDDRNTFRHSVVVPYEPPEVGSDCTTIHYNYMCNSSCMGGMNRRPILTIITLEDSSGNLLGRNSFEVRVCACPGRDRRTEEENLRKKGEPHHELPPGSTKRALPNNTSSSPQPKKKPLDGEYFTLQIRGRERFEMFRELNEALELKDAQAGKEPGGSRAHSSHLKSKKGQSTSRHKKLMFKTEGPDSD
Sequence of PGR (gene 5241) (P06401 whole entry, looked up, the tested form may be a part): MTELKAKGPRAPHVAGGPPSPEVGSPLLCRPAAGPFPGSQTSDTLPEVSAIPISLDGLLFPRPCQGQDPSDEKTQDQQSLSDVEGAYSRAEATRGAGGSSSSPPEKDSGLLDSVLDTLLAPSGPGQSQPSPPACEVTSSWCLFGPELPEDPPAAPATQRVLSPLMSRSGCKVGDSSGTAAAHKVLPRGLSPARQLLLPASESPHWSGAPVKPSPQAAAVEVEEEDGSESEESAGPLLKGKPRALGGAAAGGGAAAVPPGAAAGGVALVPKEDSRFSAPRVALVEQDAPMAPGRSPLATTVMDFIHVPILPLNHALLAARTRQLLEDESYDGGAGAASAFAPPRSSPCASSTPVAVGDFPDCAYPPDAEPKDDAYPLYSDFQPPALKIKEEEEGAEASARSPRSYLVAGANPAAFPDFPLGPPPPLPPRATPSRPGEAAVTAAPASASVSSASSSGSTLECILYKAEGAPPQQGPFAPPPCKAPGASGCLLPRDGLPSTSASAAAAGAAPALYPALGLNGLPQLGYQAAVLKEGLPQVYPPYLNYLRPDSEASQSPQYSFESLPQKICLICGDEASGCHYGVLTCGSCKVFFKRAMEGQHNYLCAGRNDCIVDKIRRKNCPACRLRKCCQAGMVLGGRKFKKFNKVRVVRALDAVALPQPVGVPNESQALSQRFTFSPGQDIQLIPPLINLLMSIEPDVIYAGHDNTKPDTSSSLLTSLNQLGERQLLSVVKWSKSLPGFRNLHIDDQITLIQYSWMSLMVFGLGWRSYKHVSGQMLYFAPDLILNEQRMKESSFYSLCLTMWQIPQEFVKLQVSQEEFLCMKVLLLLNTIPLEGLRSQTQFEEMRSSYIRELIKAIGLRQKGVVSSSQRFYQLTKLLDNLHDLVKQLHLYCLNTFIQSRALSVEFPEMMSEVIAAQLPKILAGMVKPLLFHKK

N[C@@H]1C[C@H]1c1ccccc1
inactive: [1] | [2] | [3] | [4] | [5]

C=CCCC#N
inactive: [1] | [2] | [3] | [4] | [6]

CC(C)NCC(O)c1ccccc1Cl (stereo unspecified)
inactive: [1] | [2] | [3]

COC1=CC=C2[C@H]3Cc4ccc(OC)c5c4[C@@]2(CCN3C)[C@H]1O5
inactive: [1] | [2] | [3] | [4] | [5] | [6] | [7]

O=C1C(Cl)C(CCl)CN1c1cccc(C(F)(F)F)c1 (stereo unspecified)
not listed: [6]
inactive: all other assays above
